Experimental findings from PubChem BioAssay AID720506 (National Center for Advancing Translational Sciences (NCATS), 2013) are described below.

The structures appear in SMILES notation. Hit rate of the full screen: of about 2,300 compounds, about 95 (4%) were called active. About 17% were inconclusive and are not listed. The list comes from a sample in which actives are over-represented; it also holds similar structures and randomly drawn compounds. Values without a mark were called inactive. The call rests on the fitted dose curve; in most records, active means well fitted activation curve with a large enough effect; inconclusive means small, poorly fitted or top-dose-only effect; inactive means flat fitted curve, though single readings scatter.
Potency means the concentration at half of the fitted maximal effect.

Chain of D(3) dopamine receptor (Homo sapiens) (P35462 whole entry, looked up): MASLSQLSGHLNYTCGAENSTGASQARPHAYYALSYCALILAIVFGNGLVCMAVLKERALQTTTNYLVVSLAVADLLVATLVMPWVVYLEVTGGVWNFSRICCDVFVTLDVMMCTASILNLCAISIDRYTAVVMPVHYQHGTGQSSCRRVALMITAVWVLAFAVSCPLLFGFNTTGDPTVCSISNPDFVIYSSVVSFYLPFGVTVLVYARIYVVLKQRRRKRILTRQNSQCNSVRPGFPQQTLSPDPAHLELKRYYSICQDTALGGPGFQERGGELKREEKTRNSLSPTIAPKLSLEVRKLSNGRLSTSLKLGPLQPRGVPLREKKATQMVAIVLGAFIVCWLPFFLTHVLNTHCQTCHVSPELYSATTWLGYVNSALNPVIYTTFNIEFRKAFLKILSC

The assay concerns the target D(3) dopamine receptor (Homo sapiens) (UniProt P35462). Description: qHTS of D3 Dopamine Receptor Agonist: D3 Dopamine Receptor B-arrestin Agonist Confirmatory Assay. Further: nearly all actives have a fitted effect of over 70% in size.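 On activation: 100% = dopamine control response.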 The following applies: DiscoveRx D3 beta-arrestin cells, luminescence, 90 min; series mostly up to 76.9 µM; activation: at the top concentration. The text has this: D3 DARs represent a very important target for the treatment of several neuropsychiatric disorders. Indeed, one of the most promising therapeutic applications for the D3 DAR is in the area of addiction and related disorders. […] These findings have been observed with a number of addictive substances including cocaine, amphetamine, nicotine, and alcohol. […] Increased D3 DAR activity can thus lead to neuroprotective and neurorestorative actions in the CNS. […] This assay is used to confirm the activity of the identified D3 dopamine receptor agonist. Activation is the desired outcome for this assay. NIH Molecular Libraries Probe Production Centers Network [MLPCN] NIH Chemical Genomics Center [NCGC] MLPCN Grant: NS064831 Assay Submitter (PI): David Sibley
Freshly passaged DiscoveRx D3 cells are plated in 1536 well white, solid bottom plates at a density of 1500 cells/well in 3microl of complete media. After an overnight incubation at 37 degrees C in 5% CO2, cells are loaded with 23nl of test compound from the compound library (as well as dopamine controls) using a 1536 pintool and incubated at 37 degrees C for 90 minutes. Two microliters of DiscoveRx reagent is then added to all cells, and they are incubated for an additional 30 - 60 minutes at room temperature. Following incubation, luminescence is measured on a ViewLux CCD-based luminometer reader using a 20 sec exposure time.
(qHTS replaces the single test concentration by a dilution series.)
Turning to `O=C1c2ccccc2S(=O)(=O)N1CC(O)Cn1c2ccccc2c2ccccc21` (configuration not stated), the “activation” value is 7.56%.
`[O-][N+]12CCCCC1CCCC2CO` (configuration not stated): the “activation” value was -6.66%.
Take `O=C1CC[C@H](O)CCN1[C@H](CSc1ccc(Br)cc1)Cc1ccccc1`: the “activation” value was -4.53%.
The same measure, in the same setting: then `O=C(CCN1CCN(c2ccccc2)CC1)NNC(=S)Nc1ccccc1`, with 1.55%.
In the case of `CCC(CC)NC(=O)/C=C/c1cccc([N+](=O)[O-])c1`, the “activation” value is 0.387%.
The same measure, in the same setting: then `CC[C@H](C)C(=O)N[C@H]1CCCN1C(=O)/C=C/c1ccccc1`, with -7.23%.
Still for that read-out and setting: then `Cc1n[nH]c(C)c1S(=O)(=O)N1CCCC(C(=O)NCC2COc3ccccc3O2)C1` (configuration not stated), with 5.77%.
As for `CCCCC(=O)NNC(=S)NC(=O)C(c1ccccc1)c1ccccc1`, the “activation” value was -17.9%.
Regarding `O=C(c1ccccc1)c1ccc(OCC(O)CN2CCCC2)cc1` (configuration not stated), the “activation” value was 1.27%.
On the same count and under the same terms, then `COc1ccc([C@H]2CC(=O)C=C(c3ccc(CO)cc3)C2)cc1`, with -2.54%.
`NS(=O)(=O)c1ccc(CCNS(=O)(=O)c2cccc3cccnc23)cc1`: the “activation” value is -7.06%.
The same measure, in the same setting: the result for `CCN(CCCNC(=O)c1ccc2c(c1)NC(=O)CN2C)c1cccc(C)c1` reads 9.36%; that for `NS(=O)(=O)c1ccc(CCNC(=O)NC2CCCCC2)cc1`, -9.36%.
Still for that read-out and setting: the result for `CN(CCO)S(=O)(=O)c1ccc2c(c1)C(=O)c1cc(S(=O)(=O)N(C)CCO)ccc1-2` reads 19.8%; that for `C/C(=N\NC(=S)NC1CCCCC1)c1ccc(C)o1`, -16.5%.
Same read-out and setting: the result for `Cc1ccccc1Nc1nc(N)nc(CN2CCN(c3ccccn3)CC2)n1` reads -7.76%.
For `CN1CCC(CN)(N2CCN(c3ccccc3)CC2)CC1`, the “activation” value is 8.81%.
The same measure, in the same setting: then `O=C1C=C(c2cccc(Br)c2)C[C@@H](c2ccc(F)cc2)C1`, with -9.8%.
Same read-out and setting: the result for `CC(=O)OC(C)C[N+](C)(C)C` (configuration not stated) reads -10%; that for `O=C(OCc1nc2ccccc2[nH]1)C1CCCCC1`, -2.95%.
Same read-out and setting: then `CC(=O)Nc1ccc(OCC(O)CN2CCN(c3ccccc3Cl)CC2)cc1` (configuration not stated), with -5.41%; and `O=C(Nc1ccc(F)cc1F)N1CCCN(CCOc2ccccc2)CC1`, with -3.15%; and `O=c1cc(CCl)nc2scc(-c3ccccc3)n12`, with -6.56%.
For `O=C(CCn1c(=O)[nH]c2ccccc2c1=O)NCCCN1CCN(c2cccc(Cl)c2)CC1`, the “activation” value is 3.76%.
With `CC(C)(C)n1ncc2c(=O)n(Cc3c(Cl)cccc3Br)cnc21`, the “activation” value is 7.37%.
`CC(C)(C)C(=O)OCc1nc(-c2ccc(O)c(O)c2)cs1`: the Potency is 11.2 µM (active).
With `O=C(CC1NCCc2ccccc21)Nc1cccc(Cl)c1` (configuration not stated), the “activation” value is -14.9%.
The same measure, in the same setting: then `CCC(=O)c1ccc(OCC(=O)Nc2ccc(N3CCCCC3)cc2)cc1`, with -2.57%; and `CC(C)CCN1CCN(Cc2cn[nH]c2C2CCCCC2)CC1CCO` (configuration not stated), with -8.42%; and `O=C(NC(=O)c1ccccc1)Nc1ccccc1O`, with -12.9%.
On the same count and under the same terms, the result for `COc1cc(OC)c2ccc(=O)oc2c1C(CCN1CCN(c2ccccc2)CC1)c1ccc2c(c1)OCO2` (configuration not stated) reads 25.2%.
As for `CCn1c(=O)n(CC)c2cc(N3CCCC3)c(NC(=O)c3ccccc3Br)cc21`, the “activation” value was -1.66%.
The same measure, in the same setting: the result for `Cc1cc(C(=O)NNC(=O)c2ccccc2O)c(C)o1` reads -3.17%; that for `COc1ccc(N2CCN(Cc3cc(=O)oc4ccc5ccccc5c34)CC2)cc1`, -2.9%.
Still for that read-out and setting: then `O=C(CN1CCN(c2ncccn2)CC1)Nc1ccccc1C(F)(F)F`, with 7.45%; and `Cn1c(C(=O)NCCCN2CCN(c3cccc(Cl)c3)CC2)cc2c(=O)n(C)c3ccccc3c21`, with -22%; and `CC(=O)C[C@@H](O)CC(=O)[C@H]1OC(=O)CCCCCCc2ccccc21`, with -0.58%.
Same read-out and setting: then `CC(=C1C(=O)c2ccccc2C1=O)N1CCN(c2ccccn2)CC1`, with 7.68%; and `Cc1cnc(C(=O)N2CCCC(N3CCN(c4ccccc4F)CC3)C2)cn1` (configuration not stated), with 4.86%; and `OCC[C@H]1C[C@H](O)[C@@H](O)[C@]2(Cc3ccccc3CO2)O1`, with -5.36%.
As to `COc1cc(OC)c(-n2cc(-c3ccc(Cl)cc3)[nH]c2=O)cc1Cl`, the “activation” value was -14%.
Still for that read-out and setting: then `O=C(CN1CCN(c2ccccn2)CC1)NC1CCCCC1`, with 1.52%.
The same measure, in the same setting: then `CS/C(=C\C(=O)c1ccco1)Nc1ccccc1Cl`, with -7.46%; and `CS(=O)(=O)N1CCC(C(=O)N2CCN(c3ccccc3)CC2)CC1`, with 11.2%; and `COc1ccc([C@H]2CC(=O)C=C(c3ccc(OC(F)(F)F)cc3)C2)cc1OC`, with -7.65%.
The same measure, in the same setting: then `O=S(=O)(c1ccc(F)cc1)N1CC=C(c2ccccc2)CC1`, with 13.2%.
For the molecule `O=C1c2cccc3cccc(c23)N1CN1CCN(c2ccccn2)CC1`, the “activation” value is 16.7%.
The same measure, in the same setting: then `CNC(=O)NC(=O)C(C)N1CCN(C/C=C/c2ccccc2)CC1` (configuration not stated), with 8.09%; and `O=C(Nc1cccnc1Cl)c1cc(-c2cccc(Cl)c2)on1`, with -7.51%.
As to `CC(CCc1ccc(O)cc1)NCc1ccc(Cl)cc1Cl` (configuration not stated), the Potency is 1.78 µM (active).
Regarding `OC(COc1cccc2ccccc12)CN1CCN(c2ccccn2)CC1` (configuration not stated), the Potency is 8.91 µM (active).
Consider `O=C(NCCCN1CCN(c2ccccc2F)CC1)C1CCC(=O)N1C1CCCCC1` (configuration not stated), for which the “activation” value was 3.35%.
Turning to `Cc1c(CC(=O)N2CCN(C(=O)C3COc4ccccc4O3)CC2)c(=O)oc2c(O)c(O)ccc12` (configuration not stated), the Potency is 28.2 µM (active).
For `Cc1ccc(O)c(-c2cc(C(=O)Nc3c(C)n(C)n(-c4ccccc4)c3=O)[nH]n2)c1`, the “activation” value was 0.15%.
As for `O=C(O[C@H]1[C@H](Cc2ccccc2)NS(=O)(=O)[C@H]2C[C@@H]3C=C[C@]12O3)c1ccc([N+](=O)[O-])cc1`, the “activation” value is -6.96%.
The same measure, in the same setting: the result for `Nc1nonc1-n1nnc(C(=O)N/N=C/c2ccc(Cl)cc2)c1-c1ccc2c(c1)OCO2` reads 0.0552%.
For the molecule `COc1ccc(CC(NC(C)=O)C(=O)N2CCN(C(=O)Nc3cccc(Cl)c3)CC2)cc1OC` (configuration not stated), the “activation” value is -10.7%.
Turning to `CNCC(O)c1ccc(O)c(O)c1` (configuration not stated), the “activation” value is -1.74%.
The same measure, in the same setting: then `CN(C)CCOC(=O)C(c1ccccc1)C1(O)CCCC1` (configuration not stated), with -3.48%; and `COc1ccc(S(=O)(=O)N2CCSCC2)cc1`, with -5.06%; and `Cc1cccc(C)c1NC(=O)CNC(=O)c1ccc2c(c1)OCCO2`, with -4.56%.
The same measure, in the same setting: then `Cc1ccc(S(=O)(=O)N2CC(O)C[C@H]2C(=O)OCC(=O)Nc2ccc(N3CCOCC3)cc2)cc1C` (some centres not stated), with -0.304%; and `COc1ccc(NC(C)=O)cc1NC(=O)CN1CCN(c2ccccn2)CC1`, with 15.7%.
In the case of `CCCN1CC=C2C(C#N)=C(N)C(C#N)(C#N)C(c3cc(OC)ccc3OC)C2C1` (configuration not stated), the “activation” value is -11.6%.
Still for that read-out and setting: then `Cc1ccccc1N1CCN(CCCOc2ccc3c(C)cc(=O)oc3c2)CC1`, with 20%; and `O=C(COc1coc(CN2CCN(c3ccccc3)CC2)cc1=O)Nc1ccccc1F`, with 15.3%; and `CC(OC(=O)/C=C/c1ccccc1)C(=O)NC1CCCCC1C` (configuration not stated), with -7.01%.
